Reference: the supplement of paper PMC12350171
Structures can show the parent of a compound that is named as a salt. A number with no mark means an inactive call.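 Rule for the calls: active = AUC significantly below DMSO controls by Student t-fit with adjusted P under 0.01; inactive = not significantly reduced.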

test system: Haemophilus parainfluenzae; assay: growth AUC normalised to DMSO control (fraction of control); higher = less growth inhibition, active = hit call of the paper; conditions: 20 µM
Summary of the method: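 Pathogens passaged twice anaerobically were inoculated at a starting OD578 of 0.01 into pre-reduced mGAM plates with drug at 20 μM and 1% DMSO, sealed with breathable membranes. Haemophilus parainfluenzae medium was supplemented with hemin and NAD. OD578 was read hourly for 24 h, with three biological replicates. Growth-curve AUC was computed by the trapezoidal rule up to the exponential-to-stationary transition and normalised to DMSO controls on the same plate.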

| SMILES | growth AUC normalised to DMSO control |
| --- | --- |
| Nc1ccc(S(=O)(=O)Nc2ncccn2)cc1 [Sulfadiazine] | 1.01 |
| CC[C@@H]1C(=O)OC[C@@H]1Cc1cncn1C [Pilocarpine nitrate] | 0.981 |
| C[C@@H]1C[C@H]2[C@@H]3C[C@H](F)C4=CC(=O)C=C[C@]4(C)[C@@]3(Cl)[C@@H](O)C[C@]2(C)[C@H]1C(=O)COC(=O)C(C)(C)C [Clocortolone pivalate] | 1.73 |
| CCCNC(C)C(=O)Nc1c(C)csc1C(=O)OC (stereo not drawn) [Articaine hydrochloride] | 1.01 |
| CCCCOc1ccc(C(=O)CCN2CCCCC2)cc1 [Dyclonine hydrochloride] | 0.921 |
| CCC(C)(CN(C)C)OC(=O)c1ccccc1 (stereo not drawn) [Amyleine hydrochloride] | 1.01 |
| O=C(Nc1ccccc1)OCC(CN1CCCCC1)OC(=O)Nc1ccccc1 (stereo not drawn) [Diperodon hydrochloride] | 1.02 |
| Cc1c(OCC(F)(F)F)ccnc1C[S+]([O-])c1nc2ccccc2[nH]1 (stereo not drawn) [Lansoprazole] | 0.873 |
| CN(CCOc1ccc(CC2SC(=O)NC2=O)cc1)c1ccccn1 (stereo not drawn) [Rosiglitazone hydrochloride] | 1.06 |
| CC(CCc1ccc(O)cc1)NCCc1ccc(O)c(O)c1 (stereo not drawn) [Dobutamine hydrochloride] | 1.05 |
| C[C@@](Cc1ccc(O)c(O)c1)(NN)C(=O)O [Carbidopa] | 0.996 |
| Cc1cccn2c(=O)c(-c3nnn[nH]3)cnc12 [Pemirolast potassium] | 0.933 |
| N=C(N)N1CCc2ccccc2C1 [Debrisoquin sulfate] | 0.978 |
| CCCCCN(C)CCC(O)(P(=O)(O)O)P(=O)(O)O [Ibandronate sodium] | 0.995 |
| CC(=O)OCC(=O)[C@@]1(O)CC[C@H]2[C@@H]3CCC4=CC(=O)CC[C@]4(C)[C@@]3(F)[C@@H](O)C[C@@]21C [Fludrocortisone acetate] | 1.02 |
| CCOC(=O)C1=C(C)NC(C)=C(C(=O)OCC)C1c1ccccc1/C=C/C(=O)OC(C)(C)C [Lacidipine] | 1.01 |
| CC(=C(CCO)SSCC1CCCO1)N(C=O)Cc1cnc(C)nc1N (stereo in doubt) [Fursultiamine hydrochloride] | 0.986 |
| C[C@]12CC[C@@H]3c4ccc(OS(=O)(=O)O)cc4CC[C@H]3[C@@H]1CCC2=O [Estropipate piperazine salt] | 0.985 |
| CC/C(=C(/CC)c1ccc(O)cc1)c1ccc(O)cc1 [Diethylstilbestrol] | 1.01 |

| SMILES | growth AUC normalised to DMSO control |
| --- | --- |
| C[C@]1(Cn2ccnn2)[C@H](C(=O)O)N2C(=O)C[C@H]2S1(=O)=O [Tazobactam] | 1.02 |
| COC(=O)C1=C(C)NC(C)=C(C(=O)OC)C1c1ccccc1[N+](=O)[O-] [Nifedipine] | 0.998 |
| Cc1ccc(-c2ncc(Cl)cc2-c2ccc(S(C)(=O)=O)cc2)cn1 [Etoricoxib] | 1 |
| Cc1cc(C(C)(C)CC(C)(C)C)ccc1OCCOCC[N+](C)(C)Cc1ccccc1 [Methyl benzethonium chloride] | 0.994 |
| O=c1[nH]c(=O)n([C@H]2C[C@H](O)[C@@H](CO)O2)cc1C(F)(F)F [Trifluridine] | 1.08 |
| CN(C)c1nc(N(C)C)nc(N(C)C)n1 [Altretamine] | 1.05 |
| O=C1NCCN1CCN1CCC(c2cn(-c3ccc(F)cc3)c3ccc(Cl)cc23)CC1 [Sertindole] | 1 |
| CC(C)(C)NC[C@H](O)COc1cccc2c1CCCC2=O [(-) Levobunolol hydrochloride] | 0.989 |
| COc1cccc2c1C(=O)c1c(O)c3c(c(O)c1C2=O)C[C@@](O)(C(C)=O)C[C@@H]3O[C@H]1C[C@H](N)[C@H](O)[C@H](C)O1 [Daunorubicin hydrochloride] | 0.997 |
| CC(C)(C(=O)c1cccnc1)c1cccnc1 [Metyrapone] | 0.991 |
| CCN(CC)CCOC(=O)C(c1ccccc1)c1ccccc1 [Adiphenine hydrochloride] | 1.02 |
| C=C(CC)C(=O)c1ccc(OCC(=O)O)c(Cl)c1Cl [Ethacrynic acid] | 1.02 |
| Cc1cc(/C=C/c2ccc3cc(N(C)C)ccc3[n+]2C)c(C)n1-c1ccccc1 [Pyrvinium pamoate] | 1.06 |
| CN(c1nccc(=O)[nH]1)C1CCN(c2nc3ccccc3n2Cc2ccc(F)cc2)CC1 [Mizolastine] | 1.11 |
| CNC1(C)C2CCC(C2)C1(C)C (stereo not drawn) [Mecamylamine hydrochloride] | 0.988 |
| O=C(O)Cc1cc(I)c(Oc2ccc(O)c(I)c2)c(I)c1 [Tiratricol] | 0.896 |
| CC(=O)NC[C@H]1CN(c2ccc(N3CCOCC3)c(F)c2)C(=O)O1 [Linezolid] | 0.582 (active) |
| CC(C)[C@H](N)C(=O)OCCOCn1cnc2c(=O)nc(N)[nH]c21 [Valacyclovir hydrochloride] | 0.99 |
| N[C@@H](Cc1cc(I)c(Oc2ccc(O)c(I)c2)c(I)c1)C(=O)O [Liothyronine] | 0.943 |
